Measurements reported in PubChem BioAssay (NCATS).
Records with an inconclusive call do not appear. Entries that show only a call come without a potency. Unmarked numbers belong to inactive results. Active and inactive are the calls of the source. Calls come from the whole dose curve; as a rule, active = well fitted cell-killing curve with a large enough effect; inconclusive = small, poorly fitted or top-dose-only effect, or effect the other way; inactive = flat fitted curve, though single readings scatter. Where a SMILES comes first, the peptide text is derived from it. The star is where a group is joined. AFC = O=c1cc(C(F)(F)F)c2ccc(N*)cc2o1

system: CASKI; assay: Primary qHTS to identify gynecologic anti-cancer compounds using libraries of approved drugs and bioactive compounds (AID 1345084); settings: Gynecologic cancer cell panel viability, ATPlite luminescence, 48 h; series mostly up to 57.5 µM; note: nearly all actives have a fitted effect of over 55% in size
How it was run: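 Cells, 1,000 per well, plated 16 h, then exposed 48 h at 37 C to compounds. Viability by ATPlite luminescence after 15 min at room temperature.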

| SMILES | Potency | activity change, negative = cytotoxicity |
| --- | --- | --- |
| CCC(C)C(=O)O[C@H]1CCC=C2C=C[C@H](C)[C@H](CC[C@@H](O)C[C@@H](O)CC(=O)O)[C@H]21 (some centres undefined) | inactive | – |
| CC(=O)NC1C(OC(C)(C)C2CCC3(C)C=C(C4CCC5C4(C)CC(O)C4OC(C(C)(C)O)CCC45C)CCC3O2)OC(CO)C(O)C1O (centres undefined) | inactive | – |
| CC(=O)O[C@@H]1c2c3c(cc(O)c2C(=O)O[C@@H]1C)O[C@@]1(C)[C@@H](O)C[C@H]2C(C)(C)C(=O)C=C[C@]2(C)[C@@H]1C3 | inactive | – |
| COc1c(C)c(OCC(O)C(C)(C)O)cc2c1COC2=O (centres undefined) | inactive | – |
| CC(=O)CC1CCC(C(C)C(=O)OCC(O)CO)O1 (centres undefined) | inactive | – |
| O=C(O)COCCN1CCN([C@H](c2ccccc2)c2ccc(Cl)cc2)CC1 | inactive | – |
| Nc1nc2c(ncn2[C@@H]2O[C@@H]3COP(=O)(O)O[C@H]3[C@H]2O)c(=O)[nH]1 | inactive | – |
| CC1=C(C(=O)O)/C(=C/CO[C@@H]2O[C@H](COC(=O)/C=C/c3ccc(O)cc3)[C@@H](O)[C@H](O)[C@H]2O)C(O)C1 (some centres undefined) | inactive | – |
| Cc1cc(C)c2c(N)c(C(=O)NCc3ccc(Cl)cc3)sc2n1 | inactive | – |
| CC(=O)OC1C(O)C2C(C)C3=CC(=O)OC3(O)CC2C2(C)CCCC(C)(CO)C12 (centres undefined) | inactive | – |
| CC(C)C(NC(=O)c1ccc2ccccc2n1)C(=O)NC(CC(=O)O)C(=O)COc1c(F)cccc1F (centres undefined) | inactive | – |
| O=C(Nc1ccc(-c2ccncc2)cc1)N[C@H](CO)c1ccccc1 | inactive | – |
| CC1=CC2/C=C(\C)CC[C@@H](O)[C@@H](O)[C@@H]3O[C@@H]3C(=O)[C@]23C(=O)N[C@@H](CC(C)C)[C@@H]3[C@@H]1C (some centres undefined) | inactive | – |
| O=C(NCC(O)CO)c1ccncc1Nc1ccc(I)cc1F (centres undefined) | inactive | – |
| CC1(C)CC2=C3C=CC4C5(C)CCC(O)C(C)(C)C5CCC4(C)C3(C)CCC2(C)C(O)C1 (centres undefined) | inactive | – |
| COC(=O)C1=CO[C@@H](O[C@@H]2O[C@H](CO)[C@@H](O)[C@H](O)[C@H]2O)[C@H]2[C@@H]1CC(OC)O[C@@H]2C (some centres undefined) | inactive | – |
| C[C@@H]1O[C@@H](O[C@@H]2[C@@H](O[C@@H]3O[C@@H](C)[C@H](O[C@@H]4OC[C@H](O)[C@H](O[C@@H]5OC[C@@H](O)[C@H](O)[C@H]5O)[C@H]4O)[C@@H](O[C@@H]4OC[C@](O)(CO)[C@H]4O)[C@H]3O)[C@H](OC(=O)[C@]34CCC(C)(C)C[C@H]3C3=CCC5[C@@]6(C)C[C@H](O)[C@H](O[C@@H]7O[C@H](CO[C@@H]8OC[C@H](O)[C@H](O)[C@H]8O)[C@@H](O)[C@H](O)[C@H]7O)C(C)(C)C6CC[C@@]5(C)[C@]3(C)C[C@H]4O)OC[C@H]2O)[C@H](O)[C@H](O)[C@H]1O (some centres undefined) | – | -5.17% [at 6.55 µM] |
| C=C1CCCC2(C)CC3(OC)OC(=O)C(C)=C3CC12 (centres undefined) | inactive | – |
| CC(C)=CCC/C(C)=C/CCC1(C)Oc2c(c(O)cc3c2CN(C(CCC(=O)O)C(=O)O)C3=O)CC1O (centres undefined) | inactive | – |
| C=C(C(=O)O)C1CCC2(C)CCC(O)C(=C)C2C1 (centres undefined) | inactive | – |

| SMILES | Potency | activity change, negative = cytotoxicity |
| --- | --- | --- |
| CC12CCC3c4ccc(OC5OC(C(=O)O)C(O)C(O)C5O)cc4CCC3C1CCC2O (centres undefined) | inactive | – |
| CC(=O)N[C@@H](Cc1c[nH]c2ccccc12)C(=O)N[C@@H](CCC(=O)O)C(=O)N[C@@H](Cc1cnc[nH]1)C(=O)N[C@@H](CC(=O)O)C(=O)Nc1ccc2c(C(F)(F)F)cc(=O)oc2c1 (Ac-WEHD-{AFC}) | inactive | – |
| C[C@@H]1O[C@@H](O[C@H]2[C@@H](OC(=O)[C@]34CCC(C)(C)CC3C3=CCC5[C@@]6(C)C[C@H](O)[C@H](O[C@@H]7O[C@H](C(=O)O)[C@@H](O)[C@H](O)[C@H]7O)[C@@](C)(C(=O)O)C6CC[C@@]5(C)[C@]3(C)CC4)OC[C@H](O)[C@@H]2O)[C@H](O)[C@H](O)[C@H]1O[C@@H]1OC[C@@H](O)[C@H](O)[C@H]1O (some centres undefined) | – | 0.336% [at 11.6 µM] |
| CC12CCC(C(OC3OC(COC4OCC(O)(CO)C4O)C(O)C(O)C3O)C1)C(C)(C)O2 (centres undefined) | inactive | – |
| O=C(/C=C\c1ccc(O)cc1)N[C@@H](Cc1ccc(O)cc1)C(=O)O | inactive | – |
| O=C(O)c1cccc(S(=O)(=O)N2CCc3ccccc3C2)c1 | inactive | – |
| C[C@@H]1O[C@@H](O[C@H]2[C@H](O)[C@@H](O[C@@H]3O[C@H](CO)[C@@H](O)[C@H](O[C@@H]4O[C@H](CO)[C@@H](O)[C@H](O)[C@H]4O)[C@H]3O)[C@H](O[C@H]3CC[C@@]4(C)C(=CC[C@@H]5C4CC[C@@]4(C)C5C[C@@H]5OC6(CC[C@@](C)(CO[C@@H]7O[C@H](CO)[C@@H](O)[C@H](O)[C@H]7O)O6)[C@@H](C)[C@@H]54)C3)O[C@@H]2CO)[C@H](O)[C@H](O)[C@H]1O (some centres undefined) | – | -1.1% [at 6.55 µM] |
| COc1ccc(/C=C/C(=O)O[C@H]2[C@H](O[C@H]3[C@@H]4C=CO[C@@H](O[C@@H]5O[C@H](CO)[C@@H](O)[C@H](O)[C@H]5O)[C@@H]4[C@@]4(CO)O[C@@H]34)O[C@@H](C)[C@H](O)[C@H]2OC(C)=O)cc1 | inactive | – |
| COC(=O)C12C(=O)C(C)=C(O)C1(C)C(C)=CC1C3(CO)CCC(O)C(C)(C)C3CCC12C (centres undefined) | inactive | – |
| C=C1[C@H](OC(C)=O)[C@H]2[C@@H](OC(C)=O)[C@](C)(OC(C)=O)C[C@]2(OC(C)=O)C(=O)[C@H](C)/C=C/C(C)(C)C(=O)[C@H](OC(=O)C(C)C)[C@H]1OC(C)=O | inactive | – |
| COC(=O)N(C)c1c(N)nc(-c2nn(Cc3ccccc3F)c3ncccc23)nc1N | inactive | – |
| C=C1C[C@]23C[C@H]1CC[C@H]2[C@@]1(C)CCC[C@@]2(C)C(=O)O[C@@H]([C@@H]3O)[C@@H]12 | inactive | – |
| CC(O)CCC1C(CO[C@@H]2O[C@H](CO)[C@@H](O)[C@H](O)[C@H]2O)CC(O)CC1(C)C (some centres undefined) | inactive | – |
| CC1=C2C[C@H]3O[C@@]3(C)CCC3O[C@@]3(C)C[C@@]2(O)OC1=O (some centres undefined) | inactive | – |
| O=C(O)Cc1cn(C2OCC(O)C(O)C2O[C@@H]2O[C@H](CO)[C@@H](O)[C@H](O)[C@H]2O)c2ccccc12 (some centres undefined) | inactive | – |
| CC(C)C(C#N)O[C@@H]1O[C@H](CO[C@@H]2O[C@@H](C)[C@H](O)[C@@H](O)[C@H]2O)[C@@H](O)[C@H](O)[C@H]1O (some centres undefined) | inactive | – |
| COC1CC(OC2CCC3(C)C(=CCC4C3C(OC(C)=O)C(OC(=O)/C=C/c3ccccc3)C3(C)C(C(C)O)CCC43O)C2)OC(C)C1OC1CC(OC)C(OC2OC(C)C(OC3OC(CO)C(O)C(O)C3O)C(OC)C2O)C(C)O1 (centres undefined) | – | -3.47% [at 6.55 µM] |
| C=C1C(O)CC2C(C(=O)O)=COC(O[C@@H]3O[C@H](COC(=O)/C=C/c4ccc(O)cc4)[C@@H](O)[C@H](O)[C@H]3O)C12 (some centres undefined) | inactive | – |
| CC(=O)O[C@H]1CC[C@H](C)[C@@]2(C)[C@H](OC(C)=O)c3c(C)coc3C(=O)[C@H]12 | inactive | – |
